# Source: PubChem BioAssay AID686964 (The Scripps Research Institute Molecular Screening Center, 2013)
# Several values for one entry are separate records, joined by “and”; a condition that tells them apart may be missing. Identical values can stand only once. In all, about 370,000 compounds went through this assay and about 1,100 (0.3%) were called active. Many of the other results were omitted from the sample, so actives are more common in it than they were. Unmarked numbers belong to inactive results. Cut-off read from the data, not from the text of the source: active = inhibition above about 13%; inactive = the rest.
# Target: Methyl-CpG-binding domain protein 2 (Homo sapiens) (UniProt Q9UBB5)
# Assay: inhibitors of MBD2 binding to methylated DNA, primary screen, biochemical, TR-FRET, DNA-binding domain, human (AID 686964)
# Settings: MBD2 binding to methylated oligonucleotide, at 4.4 µM, hits give high values
# Methyl-CpG-binding domain protein 2 (Homo sapiens), sequence (Q9UBB5 whole entry, looked up, the tested form may be a part): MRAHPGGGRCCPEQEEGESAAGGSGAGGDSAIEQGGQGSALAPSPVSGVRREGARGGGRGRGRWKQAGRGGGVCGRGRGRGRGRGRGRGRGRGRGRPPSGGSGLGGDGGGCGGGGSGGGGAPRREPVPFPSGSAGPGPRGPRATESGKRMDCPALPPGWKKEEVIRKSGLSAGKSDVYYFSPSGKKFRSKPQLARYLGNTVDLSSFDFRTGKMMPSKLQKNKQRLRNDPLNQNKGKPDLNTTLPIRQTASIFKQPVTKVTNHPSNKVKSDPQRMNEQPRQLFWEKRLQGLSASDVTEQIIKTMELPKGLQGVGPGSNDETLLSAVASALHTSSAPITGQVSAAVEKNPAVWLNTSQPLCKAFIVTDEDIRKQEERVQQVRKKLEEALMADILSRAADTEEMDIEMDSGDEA
row,Structure (SMILES),inhibition
1,Cc1c(CC(=O)N2CCN(C(=O)C3COc4ccccc4O3)CC2)c(=O)oc2c(O)c(O)ccc12 (stereo unspecified),13.6% (active)
2,CC(C)CCN1CCC(C)(NC(=O)c2ccccc2)C1=O (stereo unspecified),0.15%
3,Cc1ccc(C(=O)NNC(=O)c2ccncc2)cc1S(=O)(=O)N1CCCCC1,-3.54%
4,Brc1ccc(-c2n(-c3ccccn3)c3ccccc3[n+]2-c2ccccn2)cc1,27.6% (active)
5,O=C(CNC(=O)c1ccccc1)OC(C(=O)Nc1cc([N+](=O)[O-])ccc1F)c1ccccc1 (stereo unspecified),0.02%
6,COc1ccccc1OCC(=O)Nc1c2c(nn1-c1ccc(F)cc1)CS(=O)(=O)C2,-1.49%
7,CN1[C@H](Cc2ccccc2)COc2cccc(N3CCSCC3)c2S1(=O)=O,3.96%
8,C=CCN(C(=O)[C@@H](CCCC)[C@@H](O)c1ccc(Cl)cc1)c1ccccc1,15.9% (active)
9,COC(=O)[C@]12C[C@H](CC(=O)NCc3ccccc3)C(=O)N(CCc3ccc(OC)c(OC)c3)C1=C[C@H](C(C)(C)C)O[C@@H]2C,1.88%
10,O=C(NCCO)C(=O)NCC(c1ccc2c(c1)OCO2)N1CCN(c2ccc(F)cc2)CC1 (stereo unspecified),0.87%
11,COc1ccc(-c2nnc(SCC(=O)c3ccc4c(c3)OCCO4)o2)cc1,-3.62%
12,O=C(Nc1cc(Cl)cc(Cl)c1)OCCN1CCCC12CCC(c1ccccc1)CC2 (stereo unspecified),-4.82%
13,CCOC(=O)N1CCN(C(=O)C[C@H]2C[C@@]3(C(=O)OC)C(=C[C@H](C4CCCC4)O[C@@H]3C)N(Cc3ccccc3)C2=O)CC1,-8.2%
14,Cc1cc(C)c2nc(-c3ccco3)cc(C(=O)O)c2c1,13.2% (active)
15,COC(=O)C[C@H]1CC[C@H]2[C@H](COc3ccc(NC(=O)C4CC4)cc3C(=O)N2C)O1,-4.11%
16,O=C(c1ccc(C(F)(F)F)cc1)N1CCC(=O)N([C@H](COCc2ccccc2)Cc2ccccc2)CC1,3%
17,C[C@@H]1CN([C@@H](C)CO)C(=O)c2cccc(NC(=O)Nc3cccc4ccccc34)c2O[C@H]1CN(C)S(=O)(=O)c1ccccc1F,-5.98%
18,COc1cccc2c1C(=O)c1c(O)c3c(c(O)c1C2=O)CC(O)(C(C)=NNC(=O)c1ccc(Cl)c(Cl)c1)CC3OC1CC(N)C(O)C(C)O1 (stereo unspecified),111% (active)
19,CCOC(=O)c1ccn(-c2nc(-c3ccco3)cc(C(F)(F)F)n2)n1,1.89%

row,Structure (SMILES),inhibition
1,COc1ccccc1C(=O)NNC(=O)CCN1C(=O)/C(=C\c2ccccc2)SC1=S,13.2% (active)
2,CCOC(=O)N1CCN(C(=O)C[C@@H]2C(=O)N(CCc3ccc(Cl)cc3)C3=CCCC[C@]32C(=O)OCC)CC1,-2%
3,N#Cc1ccccc1OC[C@@H](O)CN1CCC(C(O)(c2ccccc2)c2ccccc2)CC1,0.72%
4,O=C1NC(=O)C(c2ccc(Cl)cc2)N1 (stereo unspecified),0.89%
5,CNC(=O)C[C@H]1C(=O)N(Cc2ccccc2)C[C@@H]1CSC,3.38%
6,COc1ccc(CNC(=O)C2CCC(CNc3c(N4CCOCC4)c(=O)c3=O)CC2)cc1 (stereo unspecified),-0.13% and -5.05%
7,COC(=O)c1ccc2nc(-c3ccc(C)cc3)c(Cc3ccc(OC)cc3C)n2c1,7.16%
8,CCCC(C(=O)OCCN(CC)CC)(c1ccccc1)c1ccccc1,0.72%
9,CC(=O)N1C[C@@H](CO)[C@@H](N(C)C(=O)C(C)(C)C)C[C@H]1c1ccccc1Br,2.89%
10,CC(C)c1nc(CNC(=O)CC2C(=O)NCCN2Cc2ccoc2)cs1 (stereo unspecified),-4.85%
11,COCCn1c(CN2CCC(Cc3ccccc3)CC2)nc2c1c(=O)n(C)c(=O)n2C,4.97%
12,CCOC(=O)C1CCN(C(=O)C(C)(C)NC(=O)Nc2ccc(F)c(F)c2)CC1,-0.53%
13,CC(C)Oc1ccc(C2NC(=O)NC2=O)cc1 (stereo unspecified),15.2% (active)
14,CN(C)Cc1cn(-c2ccc(-c3noc4c3C(=O)N(CC(=O)N3CCOCC3)CC4)cc2)nn1,-2.86%
15,CC(C)(C)NC(=O)C(c1cccnc1)N(C(=O)c1cnco1)c1ccc(C(C)(C)C)cc1 (stereo unspecified),2.09%
16,CCCNc1ncnc2sc(C)c(C)c12,1.28%
17,Cc1ccccc1NC(=O)CN1C(=O)N/C(=C\c2cccn2-c2cccc(C(=O)O)c2)C1=O,20.6% (active)
18,COc1ccc(Cn2cc(COC(=O)N(C)Cc3ccccc3)nn2)cc1,1.89%
19,CCN(CC)S(=O)(=O)c1cc(C(=O)Nc2ccccn2)ccc1C,2.21%

row,Structure (SMILES),inhibition
1,CCOc1cc(-c2noc(CCC(=O)N3CCOCC3)n2)ccc1OC,-5.56%
2,Cc1ccc(C(=O)Nc2ccc3c(c2)OCO3)cc1S(=O)(=O)N1CCCCC1,13.4% (active)
3,CCOc1ccc(S(=O)(=O)N2CCC(C(=O)NCc3ccccn3)CC2)cc1Cl,-0.81%
4,CCOC(=O)C1CCCN(C(=O)c2ccc(C)c(F)c2)CC1 (stereo unspecified),-3.99%
5,CN1C(c2ccc(F)cc2)=CS/C1=C(/C#N)c1nnc2n1-c1ccccc1SC2,-4.62%
6,COC(=O)[C@@H]1CC(O)CN1C(=O)C12CC3CC(CC(C3)C1)C2 (stereo partly specified),2.14%
7,CO/N=C/CC(=O)c1ccc(OC)cc1,-0.8%
8,O=C1CC[C@@]23CCCN2C(=O)CCC[C@H]3[C@H]1Cc1ccccc1,1.8%
9,CCCCOCCCNC(=O)C[C@H]1C[C@@]2(C(=O)OC)C(=C[C@H](C(C)(C)C)O[C@@H]2C)N(CCc2ccc(OC)c(OC)c2)C1=O,2.62%
10,CCC12CN3CC(CC)(CN(C1)C31C(=O)N(C)c3ccc(C)cc31)C2=O (stereo unspecified),-7.87%
11,COC(=O)C(=Nc1ccccc1)/C(C(=O)C(=O)N(C)c1ccccc1)=C(\O)c1ccc(Cl)cc1,-5.32%
12,CCOC(=O)C(=O)N(Cc1ccccc1)c1ccccc1C(=O)Nc1cc(OC)ccc1OC,1%
13,Cc1c(C(=O)N2CC(C)OC(C)C2)sc2nc(-c3ccccc3)cn12 (stereo unspecified),-0.32%
14,COC(=O)CC1CCc2cc(C)cc(C(CC(C)C)NC(=O)[C@H](CC(C)C)NC(=O)OCc3ccccc3)c2O1 (stereo partly specified),4.23%
15,COC(=O)c1c(NC(=O)c2ccc(S(=O)(=O)N3CCOCC3)cc2)sc2c1CCN(C(C)C)C2,13.3% (active)
16,CCn1cc(C(=O)N2CC(C)CC(C)C2)c(=O)c2cc(S(=O)(=O)N3CCCC3)ccc21 (stereo unspecified),-7.45%
17,COc1cc(/C=C/C(=O)n2cnc3ccccc32)cc(OC)c1OC,-1.66%
18,Cc1cccc(NC(=O)C[C@H]2CC[C@H]3[C@@H](COc4ccc(NC(=O)Nc5ccccc5)cc4C(=O)N3C)O2)c1,14.6% (active)
